High-throughput results (PubChem BioAssay)
Sm TGR inh = qHTS Assay for the Inhibitors of Schistosoma Mansoni Peroxiredoxins; Schistosoma mansoni thioredoxin glutathione reductase (TGR), Q962Y6; purified TGR, DTNB reduction, TNB absorbance 405 nm; Potency, µM (series often up to 114 µM), for inactives: at the top dose activity change, negative = inhibition, most hits filed as inhibitors; 360,000 compounds, 3% hits; AID 485364, 2010; further: potency means the concentration at half of the fitted maximal effect; on the % scale 0 is the no-effect control and ±100 the full control effect; nearly all actives have a fitted effect of over 60% in size
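Kinetic colorimetric format: TGR-catalysed, NADPH-driven DTNB reduction monitored via TNB absorbance. Enzyme dispensed at 20 nM; compound exposure 15 min at room temperature before reaction start.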
SARS PLP yeast = qHTS of Yeast-based Assay for SARS-CoV PLP | S. cerevisiae expressing SARS-CoV PLpro, growth rescue | Potency, µM (series often up to 32.9 µM), for inactives: at the top dose activity, positive = growth rescue, actives largely listed as activators | 330,000 compounds, 0.19% hits | AID 485353, 2010; calls by dose curve; further: potency means the concentration at half of the fitted maximal effect; 0% is about no effect; nearly all actives have a fitted effect of over 55% in size
Pf growth 48h = Primary qHTS for delayed death inhibitors of the malarial parasite plastid, 48 hour incubation; P. falciparum luciferase growth in erythrocytes, 48 h; Potency, µM (top dose mostly 28.7 µM), inactives show top-dose activity change, negative = inhibition, actives largely listed as inhibitors; 310,000 compounds, 5.9% hits; further: potency means the concentration at half of the fitted maximal effect; on the % scale 0 is the no-effect control and ±100 the full control effect
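A one-generation exposure of luciferase-tagged malaria parasites in RPMI 1640/Albumax erythrocyte culture, 37 C and 5% CO2. Inhibition is inferred from decreased luminescence after adding detection reagent.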
HCMV antiviral = qHTS Assay for inhibitors of the human cytomegalovirus (HCMV); HFF cells, HCMV-luciferase reporter, 72 h; stronger effect = lower value; activity change, negative = inhibition, % at 57.5 µM; 410,000 compounds, 4.5% hits; AID 1259415, 2018; in the data active means activity change below about -60%; inconclusive means no clear call, values can overlap the other calls; inactive means above about -39%; further: on the % scale 0 is the no-effect control and ±100 the full control effect
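Two-dose cell screen: HFF monolayers treated with compounds and infected with luciferase-expressing HCMV at 1 PFU/cell, 72 h at 37C, then lysed for luciferase measurement.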
Pf growth 96h = Primary qHTS for delayed death inhibitors of the malarial parasite plastid, 96 hour incubation; P. falciparum luciferase reporter growth, 96 h; Potency, µM (titrated, usually from 28.7 µM), without a hit: at the highest dose activity change, negative = inhibition, usual class: inhibitors; 320,000 compounds, 6.9% hits; AID 504834, 2011; further: potency means the concentration at half of the fitted maximal effect; on the % scale 0 is the no-effect control and ±100 the full control effect
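Cell-based qHTS: luciferase-tagged P. falciparum in erythrocytes (2% hematocrit, 0.05% parasitemia final) incubated with compounds for 96 hours, 37 C, 5% CO2; luciferase detection reagent then added and luminescence measured.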
HCV inhibitor = qHTS Assay for Inhibitors of Hepatitis C Virus (HCV); Huh7.5.1 HCVcc-Cre infection, luciferase reporter, 44 h; Potency, µM (highest dose often 41.8 µM), without a hit: top-dose activity change, negative = inhibition, hits mostly inhibitors; 340,000 compounds, 3.4% hits; AID 651820, 2012; further: potency means the concentration at half of the fitted maximal effect; on the % scale 0 is the no-effect control and ±100 the full control effect
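1,000 cells/well; 4 h culture; + compound; + HCVcc-Cre (~0.5 moi); 44 h; luciferase substrate, RT 15 min; read 15 sec.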
Starred values were filed as active, the others as inactive; u = inconclusive; x = not tested or not shown; [ ] = another dose, or the depositor's remark. Only some compounds are listed: those with a hit (about 15% of all), similar ones and a draw of the others. Unless noted, the call rests on the fitted dose curve; in most records, active means well fitted curve in the direction sought with a large enough effect; inconclusive means small, poorly fitted or top-dose-only effect, or another doubt; inactive means no such curve, though single readings can be large; an effect the other way counts as inactive or inconclusive.

SMILES | Sm TGR inh | SARS PLP yeast | Pf growth 48h | HCMV antiviral | Pf growth 96h | HCV inhibitor
COc1ccc(C(=O)Nc2ccccc2Cc2ccccc2)c(OC)c1 | 0% | -16% | u | -71* | u | 10µM*
O=C(NCC(c1ccco1)N1CCCCC1)c1ccc(COc2ccccc2)cc1 (stereo not given) | -4% | -4% | u | -12 | 2.9µM* | 13µM*
O=C(COc1ccc(Cl)cc1)N(c1ccccc1Cl)C1CN2CCC1CC2 (stereo not given) | 5% | 0% | u | -2 | u | 10µM*
O=[N+]([O-])c1cccc2c([N+](=O)[O-])cccc12 | 0% | -5% | 12% | -17 | 5.9µM* | 16%
CC(Cc1n[nH]c(=S)n1N)c1ccccc1 (stereo not given) | 21% | 1% | -8% | 2 | 1% | 7%
Cc1cc(NC(=O)c2cc3ccccc3o2)ccc1NC(=O)c1ccccc1 | 9% | -9% | 16% | 9 | -24% | u
CCOc1ccc(S(=O)(=O)NCCC(=O)NCCOc2ccccc2OC)cc1 | 7% | 5% | -21% | -24 | -13% | u
COc1ccccc1-c1cc(-c2ccccc2)nc(SCC(=O)O)c1C#N | 0% | 7% | -3% | 1 | u | -10%
Cc1ccc(-n2nnnc2Sc2nc([N+](=O)[O-])nn2C)c(C)c1 | x | x | x | -70* | x | -9%
COc1ccc(NC(=O)c2ccc3[nH]c(C)cc(=O)c3c2)cc1 | 1% | x | x | -4 | x | x
CCCCCCNC(=O)CC(c1ccccc1)c1cc(Br)ccc1O (stereo not given) | -12% | -82% | 12µM* | -4 | u | u
CCOC(=O)c1cccc2c1-c1ccccc1/C2=N/O | 9% | -26% | u | -71* | 39% | -34%
CC(=O)c1cn(CC(=O)Nc2ccc(C)cc2C)c2ccccc12 | -9% | -11% | u | u | x | 5.6µM*
Cc1ccc(-c2c[n+](CC(=O)Nc3ccc(C)cc3C)c3n2CCC3)cc1 | 5% | 0% | u | -71* | u | -10%
O=C(Nc1cccc(-c2cn3ccccc3n2)c1)c1cccc(Cl)c1 | -1% | -20% | u | -33 | u | 11µM*
N#Cc1c(C(F)(F)F)cc(-c2ccc(Cl)c(Cl)c2)nc1SCCN1CCOCC1 | -13% | -7% | u | 33 | 2.3µM* | x
CC(=O)c1cccc(NC(=O)c2ccccc2N(C)S(=O)(=O)c2ccc(C)cc2)c1 | 3% | 1% | u | 140 | 13µM* | 22%
CCn1nc(C(=O)OCC(=O)N2CCc3ccccc32)c2ccccc2c1=O | 20µM* | -11% | -2% | 61 | -2% | -3%
CC(=O)O[C@@]12CO[C@@H]1C[C@H](O)[C@@]1(C)C(=O)[C@H](O)C3=C(C)[C@@H](OC(=O)C(O)[C@@H](NC(=O)OC(C)(C)C)c4ccccc4)C[C@@](O)([C@@H](OC(=O)c4ccccc4)[C@H]21)C3(C)C (stereo not given in full) | x | x | 0.014µM* | x | 0.014µM* | x
COC(=O)c1c(C)cc(C)c2c1CC(C)(C)C2=O | 1% | 0% | 139% | 16 | u | 19%
O=C(Nc1ccccc1-c1ccccc1)C1CCCCC1 | -6% | 24% | 14% | -18 | -19% | 1%
COc1cccc(CNC(=O)c2ccc3nc(-c4ccc(F)cc4)c(-c4ccc(F)cc4)nc3c2)c1 | -1% | x | x | -23 | x | x
COCCn1c(SC(C)C(=O)NC2CCCCC2C)nc2ccccc2c1=O (stereo not given) | -8% | 4% | 6% | x | -26% | 31%
O=C(CN(c1ccc(F)cc1)S(=O)(=O)c1ccc2c(c1)OCCO2)NCc1ccccc1 | -1% | -1% | x | 2 | u | 18%
COCCCNCCCOc1ccc(C)cc1Br | -10% | -1% | -13% | -63* | -1% | -25%
COc1ccc(N(Cc2cccs2)C(=O)Nc2ccccc2)cc1 | 2% | x | x | 0 | x | x
